Results as given in PubChem BioAssay.
Where “and” joins values, the source holds several entries; their conditions need not be identical. Equal values may be shown once. Records with an inconclusive call do not appear. Calls of active or inactive are those of the source. Unless noted, no rule for the calls is given here.

What was measured:
[1] = modulation of C. elegans fzo-1 (AID 1259413);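 also: fzo-1 mutant C. elegans worms in liquid wells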; settings: C. elegans fzo-1 modulator screen, mean read-out; stronger effect = higher value
[2] = differential killing of epithelial or mesenchymal cells, primary screen, imaging, PC-3E GFP, TEM4-18 mCherry, co-culture (AID 1345086;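 active = compounds killing one labelled cell type while sparing the other, by normalised counts and ratio limits, not self-fluorescent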;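 as to all read-outs here: cells exposed to compound for 72 h before imaging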;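 as to red/green cell ratio (normalised): normalised mesenchymal count divided by normalised epithelial count so high means epithelial killing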); settings: imaging cell counts, at 1 µM; for red/green cell ratio (normalised): actives lie on both sides, counts scaled to control wells, 1 = unselective
[3] = tested on: Aerobactin synthetase IucA (Klebsiella pneumoniae); experiment: IucA aerobactin synthetase inhibitors, biochemical, Tocris library, absorbance (AID 1345561); settings: purified IucA enzyme assay, absorbance (OD) read-out; stronger effect = lower value;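 tested at 8 µM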;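 also: 100% = enzyme without compound and 0% = no enzyme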
[4] = growth inhibition of DIPG glioma cells, dose response, cell-based, SU-DIPG-XVII, MIPE5.0, CellTiter-Glo, qHTS (AID 1347060; cut-off not given, nearly all actives have AC50 up to about 26 µM); settings: SU-DIPG-XVII viability, CellTiter-Glo ATP luminescence
[5] = growth inhibition of DIPG glioma cells, dose response, cell-based, SU-DIPG-XIII, MIPE4.0, CellTiter-Glo, qHTS (AID 1347061; cut-off not given, nearly all actives have AC50 up to about 37 µM;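 also: cells exposed to compound for 48 hours before readout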); settings: SU-DIPG-XIII viability, CellTiter-Glo ATP luminescence
[6] = growth inhibition of DIPG glioma cells, dose response, cell-based, JHH-DIPG-1, MIPE4.0, CellTiter-Glo, qHTS (AID 1347062; cut-off not given, nearly all actives have AC50 up to about 27 µM); settings: JHH-DIPG-1 viability, CellTiter-Glo ATP luminescence
[7] = growth inhibition of DIPG glioma cells, dose response, cell-based, SU-DIPG-IV, MIPE4.0, CellTiter-Glo, qHTS (AID 1347063; cut-off not given, nearly all actives have AC50 up to about 30 µM;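 also: compound exposure lasted 48 hours before the viability readout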); settings: SU-DIPG-IV viability, CellTiter-Glo ATP luminescence
[8] = growth inhibition of DIPG glioma cells, dose response, cell-based, SU-DIPG-XIII, MIPE5.0, CellTiter-Glo, qHTS (AID 1347064; cut-off not given, nearly all actives have AC50 up to about 23 µM); settings: SU-DIPG-XIII viability, CellTiter-Glo ATP luminescence
[9] = measured here: epithelial PC-3E GFP cell survival
[10] = measured here: mesenchymal TEM4-18 mCherry cell survival

O=C(CCNNC(=O)c1ccncc1)NCc1ccccc1
mean signal [1]: 273 (inactive) | red/green cell ratio (normalised) [2]: 1.02 (inactive) | normalised cell number [2, 9]: 1.02 | normalised cell number [2, 10]: 1.04

CN1CCN(c2c(F)cc3c(=O)c(C(=O)O)cn4c3c2SCC4)CC1
mean signal [1]: 251 (inactive) | red/green cell ratio (normalised) [2]: 1.06 (inactive) and 1.18 (inactive) | normalised cell number [2, 9]: 1.01 and 0.81 | normalised cell number [2, 10]: 1.07 and 0.95

CCN1CCCC1CNC(=O)c1cc(S(=O)(=O)CC)c(N)cc1OC (configuration not stated)
mean signal [1]: 235 (inactive) | red/green cell ratio (normalised) [2]: 1.01 (inactive) | normalised cell number [2, 9]: 0.89 | normalised cell number [2, 10]: 0.9 | remaining activity [3]: 104% (inactive) | outcome [4]: inactive | outcome [5]: inactive | outcome [6]: inactive | outcome [7]: inactive | outcome [8]: inactive

Cc1cccc(C)c1NC(=O)C(C)N (configuration not stated)
mean signal [1]: 270 (inactive) | red/green cell ratio (normalised) [2]: 0.66 (inactive) | normalised cell number [2, 9]: 1.32 | normalised cell number [2, 10]: 0.88

CN1CCCCC1CCN1c2ccccc2Sc2ccc(S(C)=O)cc21 (configuration not stated)
mean signal [1]: 243 (inactive) | red/green cell ratio (normalised) [2]: 1.05 (inactive) | normalised cell number [2, 9]: 1.11 | normalised cell number [2, 10]: 1.16

c1cnc(N2CCN(Cc3ccc4c(c3)OCO4)CC2)nc1
mean signal [1]: 255 (inactive) | red/green cell ratio (normalised) [2]: 1.12 (inactive) | normalised cell number [2, 9]: 0.85 | normalised cell number [2, 10]: 0.96 | remaining activity [3]: 119% (inactive)

CCN1CCN(c2cc3c(cc2F)c(=O)c(C(=O)O)cn3C2CC2)CC1
mean signal [1]: 280 (inactive) | red/green cell ratio (normalised) [2]: 1.09 (inactive) | normalised cell number [2, 9]: 1.12 | normalised cell number [2, 10]: 1.23

CC1CCN(CCCC(=O)c2ccc(F)cc2)CC1
mean signal [1]: 246 (inactive) | red/green cell ratio (normalised) [2]: 0.9 (inactive) | normalised cell number [2, 9]: 0.97 | normalised cell number [2, 10]: 0.88 | remaining activity [3]: 103% (inactive)

Oc1c(Cl)cc(Cl)c(Cl)c1Cc1c(O)c(Cl)cc(Cl)c1Cl
mean signal [1]: 211 (inactive) | red/green cell ratio (normalised) [2]: 0.64 (inactive) | normalised cell number [2, 9]: 0.83 | normalised cell number [2, 10]: 0.53

CCc1oc2ccccc2c1C(=O)c1cc(Br)c(O)c(Br)c1
mean signal [1]: 252 (inactive) | red/green cell ratio (normalised) [2]: 0.88 (inactive) | normalised cell number [2, 9]: 1.08 | normalised cell number [2, 10]: 0.95

C[C@H]1COc2c(C3(N)CC3)c(F)cc3c(=O)c(C(=O)O)cn1c23
mean signal [1]: 269 (inactive) | red/green cell ratio (normalised) [2]: 1.3 (inactive) and 0.88 (inactive) | normalised cell number [2, 9]: 0.98 and 1.07 | normalised cell number [2, 10]: 1.28 and 0.94

CCOC(=O)OC(C)OC1=C(C(=O)Nc2ccccn2)N(C)S(=O)(=O)c2ccccc21 (configuration not stated)
mean signal [1]: 259 (inactive) | red/green cell ratio (normalised) [2]: 1.19 (inactive) | normalised cell number [2, 9]: 0.84 | normalised cell number [2, 10]: 1

COc1ccc(C(=O)NCc2ccc(OCCN(C)C)cc2)cc1OC
mean signal [1]: 262 (inactive) | red/green cell ratio (normalised) [2]: 0.88 (inactive) | normalised cell number [2, 9]: 1.24 | normalised cell number [2, 10]: 1.1

O=C1CC2(CCCC2)CC(=O)N1CCCCN1CCN(c2ncccn2)CC1
mean signal [1]: 228 (inactive) | red/green cell ratio (normalised) [2]: 1.04 (inactive) | normalised cell number [2, 9]: 1.05 | normalised cell number [2, 10]: 1.09 | remaining activity [3]: 109% (inactive)

O=C(NCCN1CCOCC1)c1ccc(Cl)cc1
mean signal [1]: 247 (inactive) | red/green cell ratio (normalised) [2]: 0.88 (inactive) | normalised cell number [2, 9]: 0.89 | normalised cell number [2, 10]: 0.79

Nc1nc(N)nc(-c2cc(Cl)ccc2Cl)n1
mean signal [1]: 297 (inactive) | red/green cell ratio (normalised) [2]: 1.01 (inactive) | normalised cell number [2, 9]: 1.08 | normalised cell number [2, 10]: 1.09 | remaining activity [3]: 103% (inactive) | outcome [4]: inactive | outcome [5]: inactive | outcome [6]: inactive

COc1ccc(CN2CCN(C(c3ccc(F)cc3)c3ccc(F)cc3)CC2)c(OC)c1OC
mean signal [1]: 204 (inactive) | red/green cell ratio (normalised) [2]: 1.08 (inactive) | normalised cell number [2, 9]: 0.96 | normalised cell number [2, 10]: 1.03

CC(=O)NS(=O)(=O)c1ccc(N)cc1
mean signal [1]: 275 (inactive) | red/green cell ratio (normalised) [2]: 1.56 (inactive) | normalised cell number [2, 9]: 0.84 | normalised cell number [2, 10]: 1.31

CCc1c(C)[nH]c2c1C(=O)C(CN1CCOCC1)CC2 (configuration not stated)
mean signal [1]: 257 (inactive) | red/green cell ratio (normalised) [2]: 1.03 (inactive) | normalised cell number [2, 9]: 0.94 | normalised cell number [2, 10]: 0.96

CCN(CC)CCNC(=O)c1cc(Cl)c(N)cc1OC
mean signal [1]: 245 (inactive) | red/green cell ratio (normalised) [2]: 1.02 (inactive) | normalised cell number [2, 9]: 1.09 | normalised cell number [2, 10]: 1.12

Nc1nc2c(ncn2CCC(CO)CO)c(=O)[nH]1
mean signal [1]: 282 (inactive) | red/green cell ratio (normalised) [2]: 1 (inactive) | normalised cell number [2, 9]: 0.96 | normalised cell number [2, 10]: 0.96

OCCOCCN1CCN(C2=Nc3ccccc3Sc3ccccc32)CC1
mean signal [1]: 248 (inactive) | red/green cell ratio (normalised) [2]: 0.87 (inactive) | normalised cell number [2, 9]: 1.08 | normalised cell number [2, 10]: 0.94

CC(C)NCC(O)COc1ccc(CCOCC2CC2)cc1 (configuration not stated)
mean signal [1]: 281 (inactive) | red/green cell ratio (normalised) [2]: 0.81 (inactive) | normalised cell number [2, 9]: 1.26 | normalised cell number [2, 10]: 1.02 | remaining activity [3]: 100% (inactive) | outcome [4]: inactive | outcome [5]: inactive | outcome [6]: inactive | outcome [7]: inactive | outcome [8]: inactive

COc1cc2c(cc1OC)C(=O)C(CC1CCN(Cc3ccccc3)CC1)C2 (configuration not stated)
mean signal [1]: 214 (inactive) | red/green cell ratio (normalised) [2]: 1.04 (inactive) | normalised cell number [2, 9]: 1.04 | normalised cell number [2, 10]: 1.09

CCc1nn(CCCN2CCN(c3cccc(Cl)c3)CC2)c(=O)n1CCOc1ccccc1
mean signal [1]: 239 (inactive) | red/green cell ratio (normalised) [2]: 1.11 (inactive) | normalised cell number [2, 9]: 0.96 | normalised cell number [2, 10]: 1.06 | remaining activity [3]: 104% (inactive)

Nc1ccc(O)c(C(=O)O)c1
mean signal [1]: 261 (inactive) | red/green cell ratio (normalised) [2]: 1.19 (inactive) | normalised cell number [2, 9]: 1.04 | normalised cell number [2, 10]: 1.24

CN1CCN(C2=Nc3ccccc3Oc3ccc(Cl)cc32)CC1
mean signal [1]: 262 (inactive) | red/green cell ratio (normalised) [2]: 0.99 (inactive) | normalised cell number [2, 9]: 1.1 | normalised cell number [2, 10]: 1.09

Cc1cccc(C)c1OCC(C)N (configuration not stated)
mean signal [1]: 227 (inactive) | red/green cell ratio (normalised) [2]: 1.08 (inactive) | normalised cell number [2, 9]: 1.13 | normalised cell number [2, 10]: 1.22 | remaining activity [3]: 104% (inactive)

CC(Oc1c(Cl)cccc1Cl)C1=NCCN1 (configuration not stated)
mean signal [1]: 295 (inactive) | red/green cell ratio (normalised) [2]: 1.37 (inactive) | normalised cell number [2, 9]: 0.85 | normalised cell number [2, 10]: 1.17

CCOC(=O)C1=C(C)NC(C)=C(C(=O)OC)C1c1cccc(Cl)c1Cl (configuration not stated)
mean signal [1]: 217 (inactive) | red/green cell ratio (normalised) [2]: 1.08 (inactive) | normalised cell number [2, 9]: 1.11 | normalised cell number [2, 10]: 1.2

CC(C)(C(=O)c1cccnc1)c1cccnc1
mean signal [1]: 259 (inactive) | red/green cell ratio (normalised) [2]: 0.85 (inactive) | normalised cell number [2, 9]: 1.21 | normalised cell number [2, 10]: 1.04

Cc1ncc([N+](=O)[O-])n1CC(O)CCl (configuration not stated)
mean signal [1]: 246 (inactive) | red/green cell ratio (normalised) [2]: 1.07 (inactive) | normalised cell number [2, 9]: 1.1 | normalised cell number [2, 10]: 1.18

CCOc1cc(CC(=O)N[C@@H](CC(C)C)c2ccccc2N2CCCCC2)ccc1C(=O)O
mean signal [1]: 247 (inactive) | red/green cell ratio (normalised) [2]: 0.96 (inactive) | normalised cell number [2, 9]: 1.2 | normalised cell number [2, 10]: 1.16 | remaining activity [3]: 120% (inactive) | outcome [4]: inactive | outcome [6]: inactive | outcome [7]: inactive
